For part of these data: Results with a measured potency or affinity are listed apart. The source made the active and inactive calls. Unless noted, no rule for the calls is given here.

The target in assay [1] is Cell division control protein 42 homolog (Homo sapiens) (UniProt P60953). Put plainly: activated mutant Cdc42 GTP-binding inhibitors, dose response, biochemical, multiplex bead flow cytometry, Bodipy-FL-GTP (AID 1333;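 active = fitted half-maximal concentration within the tested dose range, moderate curve steepness, a statistically real signal drop, and little compound fluorescence or tag-binding interference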).
Assay [2] has the same target. As to the kind of experiment: wildtype Cdc42 GTP-binding inhibitors, dose response, biochemical, multiplex bead flow cytometry, Bodipy-FL-GTP (AID 1334;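 active = fitted half-maximal concentration within the tested range, moderate curve steepness, significant signal drop, and little compound fluorescence or bead-linkage interference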). The note with it: bead-based flow cytometry, Bodipy-FL-GTP binding to GST-Cdc42; at 100 µM (top of the series) unless noted. On the technique in general: In flow cytometry, cells or beads pass a laser one at a time.
Assay [3] has as its target GTPase HRas (Homo sapiens) (UniProt P01112). Put plainly: inhibitors of GTP binding to wildtype Ras, dose response, biochemical, multiplex bead flow cytometry (AID 1335;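 active = fitted half-maximal concentration within 10 nM to 100 µM, steepness 0.5 to 2, significant signal drop, low assay interference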). The note with it: bead-based flow cytometry, Bodipy-GTP binding to GST-Ras; at 100 µM (top of the series) unless noted.
The test system of assay [4] is Ras-related protein Rab-7a (dog), GTP binding. As to the kind of experiment: Rab7 GTP binding inhibitors, potency, dose response, biochemical, wildtype, multiplex bead flow cytometry (AID 1336).
Assay [5] deals with Ras-related C3 botulinum toxin substrate 1 (Homo sapiens) (UniProt P63000). Put plainly: wildtype Rac1 GTP binding inhibitors, dose response, biochemical, multiplex bead flow cytometry (AID 1340;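 active = dose curve with midpoint inside tested range, moderate steepness, plateau gap beyond fit error, low compound glow and bead-link interference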). The note with it: GST-Rac1 beads, Bodipy-FL-GTP binding; at 100 µM (top of the series) unless noted.
In assay [6] the target is GTPase HRas (Homo sapiens) (UniProt P01112). As to the kind of experiment: activated Ras mutant GTP binding inhibitors, dose response, biochemical, multiplex bead flow cytometry (AID 1341;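 active = dose-response curve with midpoint inside the tested range, moderate steepness, significant amplitude and little compound fluorescence or bead-attachment interference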;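 also: GST-tagged constitutively activated Ras mutant immobilized on beads and multiplexed with other GTPases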).
Sequence of GTPase HRas (Homo sapiens) (P01112 whole entry, looked up): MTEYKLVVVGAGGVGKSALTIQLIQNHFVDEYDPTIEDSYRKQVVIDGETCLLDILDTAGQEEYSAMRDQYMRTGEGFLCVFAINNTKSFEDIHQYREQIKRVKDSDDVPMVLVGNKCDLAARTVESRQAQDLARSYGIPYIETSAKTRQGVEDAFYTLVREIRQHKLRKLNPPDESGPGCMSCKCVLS

Sequence of Cell division control protein 42 homolog (Homo sapiens) (P60953 whole entry, looked up): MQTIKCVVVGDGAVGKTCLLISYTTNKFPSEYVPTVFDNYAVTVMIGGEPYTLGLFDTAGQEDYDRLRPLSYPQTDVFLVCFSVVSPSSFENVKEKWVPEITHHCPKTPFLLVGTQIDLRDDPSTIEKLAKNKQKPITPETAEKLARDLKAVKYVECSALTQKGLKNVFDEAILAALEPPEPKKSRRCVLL

With `CCCN(N=Nc1cccc([N+](=O)[O-])c1)c1cccc([N+](=O)[O-])c1`, the result in assay [1], in assay [4] and in assay [6] was inactive. The compound also came in with a fluorescence, percent of control (lower = inhibition) in assay [2] of 84.9%. Also, the GTP binding, percent of control in assay [3] is 156%. In assay [5], this compound showed a GTP binding signal, raw median fluorescence (lower = inhibition) (MCF (arbitrary fluorescence units)) of 170.

Take `O=C(O)c1ccc(COc2cccc(Cl)c2)o1`: the compound was classed as inactive in assay [1], in assay [4] and in assay [6]. This compound also had a fluorescence, percent of control (lower = inhibition) in assay [2] of 60.1%. The compound further registered a GTP binding, percent of control in assay [3] of 87%. Further, the GTP binding signal, raw median fluorescence (lower = inhibition) (MCF (arbitrary fluorescence units)) in assay [5] was 32.8.

Consider `COc1ccc(S(=O)(=O)Cc2ccc(C(=O)N3CCN(c4cc(Cl)ccc4C)CC3)o2)cc1`, for which the call in assay [1], in assay [4] and in assay [6] was inactive. The compound further registered a fluorescence, percent of control (lower = inhibition) in assay [2] of 35.1%. In assay [3], the GTP binding, percent of control stood at 57.4%. The compound also returned a GTP binding signal, raw median fluorescence (lower = inhibition) (MCF (arbitrary fluorescence units)) in assay [5] of 148.

Regarding `Cc1cc(C)n2nc(SCCOc3ccc(F)cc3)nc2n1`, the outcome in assay [1], in assay [4] and in assay [6] was inactive. In assay [2], the fluorescence, percent of control (lower = inhibition) came to 42.7%. For the same compound, the GTP binding, percent of control in assay [3] worked out at 78.4%. This compound displayed a GTP binding signal, raw median fluorescence (lower = inhibition) (MCF (arbitrary fluorescence units)) in assay [5] of 166.

For the compound `C/C(=N\Nc1ccc(S(N)(=O)=O)cc1[N+](=O)[O-])c1ccc2c(c1)OCO2`, the call in assay [1], in assay [4] and in assay [6] was inactive. The compound also came in with a fluorescence, percent of control (lower = inhibition) in assay [2] of 36.3%. In addition, in assay [3], the GTP binding, percent of control was found to be 79.8%. The same compound came in with a GTP binding signal, raw median fluorescence (lower = inhibition) (MCF (arbitrary fluorescence units)) in assay [5] of 220.

With `Cc1ccc(C2C(C#N)C(C#N)N3CCCN23)cc1` (stereo unspecified), the call in assay [1], in assay [4] and in assay [6] was inactive. This compound gave a fluorescence, percent of control (lower = inhibition) in assay [2] of 99.2%. In assay [3], this compound yielded a GTP binding, percent of control of 156%. The GTP binding signal, raw median fluorescence (lower = inhibition) (MCF (arbitrary fluorescence units)) in assay [5] was 200.

Turning to `O=C(O)c1c(C(F)(F)F)ccnc1NCc1ccccc1`, the outcome in assay [1], in assay [4] and in assay [6] was inactive. In addition, the fluorescence, percent of control (lower = inhibition) in assay [2] was 61.8%. The same compound yielded a GTP binding, percent of control in assay [3] of 224%. Moreover, the GTP binding signal, raw median fluorescence (lower = inhibition) (MCF (arbitrary fluorescence units)) in assay [5] amounted to 57.2.

Consider `CCN1C(=O)/C(=C/C=C2/Sc3ccc4ccccc4c3N2CCO)SC1=S`, for which the outcome in assay [1], in assay [4] and in assay [6] was inactive. The fluorescence, percent of control (lower = inhibition) in assay [2] stood at 27.6%. For the same compound, in assay [3], the GTP binding, percent of control came out at 59.2%. The same compound came in with a GTP binding signal, raw median fluorescence (lower = inhibition) (MCF (arbitrary fluorescence units)) in assay [5] of 179.

For the compound `Cc1cccc(CSCc2ccc(C(=O)O)o2)c1`, the result in assay [1], in assay [4] and in assay [6] was inactive. This compound also registered a fluorescence, percent of control (lower = inhibition) in assay [2] of 58.1%. Further, the GTP binding, percent of control in assay [3] was 86.9%. Moreover, in assay [5], the GTP binding signal, raw median fluorescence (lower = inhibition) (MCF (arbitrary fluorescence units)) worked out at 28.5.

As for `COCCNC(=S)Nc1cc(OC)c(OC)cc1C#N`, the outcome in assay [1], in assay [4] and in assay [6] was inactive. In addition, in assay [2], the fluorescence, percent of control (lower = inhibition) turned out to be 40.8%. In assay [3], this compound displayed a GTP binding, percent of control of 74.7%. The GTP binding signal, raw median fluorescence (lower = inhibition) (MCF (arbitrary fluorescence units)) in assay [5] came to 144.

Take `COCCNc1nc(=S)[nH]c2cc(OC)c(OC)cc12`: the outcome in assay [1], in assay [4] and in assay [6] was inactive. This compound also had a fluorescence, percent of control (lower = inhibition) in assay [2] of 35.9%. For the same compound, the GTP binding, percent of control in assay [3] worked out at 43.7%. In assay [5], the GTP binding signal, raw median fluorescence (lower = inhibition) (MCF (arbitrary fluorescence units)) was found to be 103.

For `COC(=O)c1cn(CCOc2ccccc2)c2ccccc12`, the call in assay [1], in assay [4] and in assay [6] was inactive. For the same compound, in assay [2], the fluorescence, percent of control (lower = inhibition) was determined as 34.2%. This compound yielded a GTP binding, percent of control in assay [3] of 83%. Also, in assay [5], the GTP binding signal, raw median fluorescence (lower = inhibition) (MCF (arbitrary fluorescence units)) came out at 225.

For the compound `O=c1c2ccccc2nc2c3ccccc3c(NCc3cccnc3)nn12`, the compound was classed as inactive in assay [1], in assay [4] and in assay [6]. The same compound came in with a fluorescence, percent of control (lower = inhibition) in assay [2] of 27.9%. Moreover, the GTP binding, percent of control in assay [3] is 71.5%. In assay [5], this compound gave a GTP binding signal, raw median fluorescence (lower = inhibition) (MCF (arbitrary fluorescence units)) of 157.

In the case of `COc1ccccc1OCCn1cc(C(=O)O)c2c(Cl)cccc21`, the compound was called inactive in assay [1], in assay [4] and in assay [6]. Moreover, in assay [2], the fluorescence, percent of control (lower = inhibition) stood at 48.6%. For the same compound, in assay [3], the GTP binding, percent of control was 191%. The compound further came in with a GTP binding signal, raw median fluorescence (lower = inhibition) (MCF (arbitrary fluorescence units)) in assay [5] of 52.

On to `CCOc1cc(/C=N/Nc2nncc(-c3ccccc3)n2)ccc1O`, for which the outcome in assay [1], in assay [4] and in assay [6] was inactive. This compound also yielded a fluorescence, percent of control (lower = inhibition) in assay [2] of 37.4%. This compound also gave a GTP binding, percent of control in assay [3] of 75.5%. Also, in assay [5], the GTP binding signal, raw median fluorescence (lower = inhibition) (MCF (arbitrary fluorescence units)) amounted to 160.

Regarding `COc1cc(/C=C(\C#N)c2nc3ccc(C)cc3[nH]2)cc([N+](=O)[O-])c1O`, the compound was called inactive in assay [1], in assay [4] and in assay [6]. Further, the fluorescence, percent of control (lower = inhibition) in assay [2] stood at 25.3%. Moreover, the GTP binding, percent of control in assay [3] worked out at 61.6%. In assay [5], the GTP binding signal, raw median fluorescence (lower = inhibition) (MCF (arbitrary fluorescence units)) came to 151.

The values are drawn from PubChem BioAssay.
